M1 antag – antagonists of rat M1 muscarinic receptor; AID 628, 2007; CHO-M1 cells, Fluo-4 calcium, ACh EC80 antagonist mode; hits give low values; actives 3.4% (n = 64,000); Muscarinic acetylcholine receptor M1 (Rattus norvegicus), P08482; B-score at 10 µM;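 active = calcium fluorescence response, raw or row-and-column corrected B-score, differing from the plate sample mean either way at a set confidence level, mostly lower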
Target sequence (P08482 whole entry, looked up): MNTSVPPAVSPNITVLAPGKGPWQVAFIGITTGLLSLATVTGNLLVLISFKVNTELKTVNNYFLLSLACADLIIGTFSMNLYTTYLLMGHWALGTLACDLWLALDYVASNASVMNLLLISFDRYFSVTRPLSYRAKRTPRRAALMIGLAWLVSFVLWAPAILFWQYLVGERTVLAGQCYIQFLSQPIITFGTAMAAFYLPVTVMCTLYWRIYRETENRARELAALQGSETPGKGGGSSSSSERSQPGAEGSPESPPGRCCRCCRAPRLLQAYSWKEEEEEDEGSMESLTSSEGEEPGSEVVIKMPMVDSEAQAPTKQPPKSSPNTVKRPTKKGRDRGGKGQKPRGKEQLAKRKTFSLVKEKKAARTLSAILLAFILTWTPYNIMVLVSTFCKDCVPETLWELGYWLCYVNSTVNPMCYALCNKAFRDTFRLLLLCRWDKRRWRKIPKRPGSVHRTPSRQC
M1 agonist – M1 muscarinic receptor agonists, primary screen, CHO-M1 cells, Fluo-4 calcium, agonist mode; Fluo-4 calcium fluorescence; hits give high values; B-score at 10 µM; actives 3% (n = 64,000);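 active = fluorescence rise, raw or as B-score row- and column-corrected plate score, outside the 99.7% band of its plate's samples, either direction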
D1 allo mod – D1 CRE-luciferase signal change, two-sided – cell-based, HEK293 D1, dopamine EC30, D1 allosteric modulator project, primary screen; B-score at 10 µM; actives 5.9% (n = 58,000); AID 641, 2007; dopamine EC30 potentiation; actives deviate in either direction; D(1A) dopamine receptor (Homo sapiens), P21728;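 active = luminescence count or its row- and column-corrected plate score outside the 99.7% band of the plate's sample wells, on either side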
mHtt clearance – clearance of mutant huntingtin inclusions, primary screen, imaging, HeLa Exon1htt(103Q)mCFP, confocal imaging | aggregate imaging; zero = plate's median compound well | inhibition, % at 1.5 µM | actives 0.42% (n = 47,000);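 active = inhibition of aggregate fluorescence above about 70%, also judged a hit by eye on the cell image, limit read from the data, passing the limit was not always enough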;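 note: cells exposed to compound for three days before fixation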
The depositor's hits bear a star; . = no result given. This is a sample that favours compounds with a hit; in the whole collection about 9.1% have one here.

SMILES	M1 antag	M1 agonist	D1 allo mod	mHtt clearance
Cc1cc(C)c2c(n1)nn1c(N3CCN(c4ccccc4)CC3)cc(C)nc21	0.24	-1.5	-4.1*	.
O=C(O)C1C2C=CC(C2)C1C(=O)N1CCOCC1 (configuration not stated)	-1.1	-0.24	0.52	.
O=C(CCS(=O)(=O)c1ccccc1)Nc1nc2c(s1)COc1ccccc1-2	0.042	-0.27	.	-258
O=C(CSc1ccc(-c2nc3ccccc3[nH]2)cn1)N1CCN(C(=O)c2ccco2)CC1	-1	12*	-1.7	26
O=C1CCCN1CN(C(=O)c1ccccc1)c1ccc(F)cc1	0.28	0.33	.	.
Cc1nnc(N2C(=O)C(O)=C(C(=O)c3ccco3)C2c2ccc(F)cc2)s1 (configuration not stated)	-0.28	18*	-0.011	.
Clc1ccc(COn2nnc3ccccc32)c(Cl)c1	0.42	0.93	-0.19	-22
COc1ccc(C(=O)N=c2nc3ccccn3s2)cc1	-0.55	-0.39	-4.8*	.
CCOc1ccc(CCNC(=O)C2CCCN(C(=O)N(C)C)C2)cc1OCC (configuration not stated)	0.45	-0.017	-7.9*	-48
Cn1c(N2CCC(C(N)=O)CC2)nc2c1c(=O)n(Cc1ccc(Cl)cc1)c(=O)n2C	0.55	0.011	-0.92	.
CN(C)S(=O)(=O)N1CCN(CC(O)COc2ccc(C(=O)c3ccccc3)cc2)CC1 (configuration not stated)	-0.62	-0.93	-0.72	-38
Cc1cc(-n2c(C)cc(C(=O)CN3C(=O)NC4(CCCC4)C3=O)c2C)no1	0.2	-0.33	-0.84	49
CCCc1ccc(Oc2cn[nH]c2-c2ccc(O)cc2O)cc1	0.04	-0.41	-4.9*	5
N#Cc1c2c(c(NCCCN3CCOCC3)n3c1nc1ccccc13)CCC2	-1.1	-0.24	0.0091	-16
CCC(C)(C)n1nnnc1CN(Cc1cccs1)Cc1cc2cc(OC)ccc2[nH]c1=O	-1	3.7*	1.5	.
Nc1ccc(-c2nc3ccc(N)cc3o2)cc1	-0.92	-0.68	-3.1*	.
COc1cc2c(C(=O)N3CCN(C4CCCCC4)CC3)cn(CC(C)C)c(=O)c2cc1OC	.	.	-5.7*	-35
O=C(Cc1ccccc1)Nc1nc2ccccc2[nH]1	0.018	-0.018	-5.5*	-3
CC(=O)NC(Cc1ccccc1C)C(=O)NC1CCN(c2c3c(nc4ncnn24)CCC3)CC1 (configuration not stated)	0.31	0.66	-0.049	.
CNC(=O)c1c(C)nc(SCC(=O)NCc2ccc(OC)cc2)c(C#N)c1-c1ccco1	-0.32	0.3	-2.9*	.
CCCC(c1nnnn1Cc1ccco1)N1CCC(C(N)=O)CC1 (configuration not stated)	-0.011	0.11	0.054	-78
CCOc1ccc(S(=O)(=O)n2nnc3ccccc32)cc1C	-0.38	-0.99	0.61	74*
Cc1cc(C(=O)NCCC2=CCCCC2)c(C)o1	-0.19	0.97	-6.6*	-2
COc1ccc(NS(=O)(=O)c2ccc(SC)cc2)cc1	-1.8	-1.3	-0.48	86*
COc1ccccc1NC(=O)Nn1cnnc1	-0.4	0.083	.	.
SMILES	M1 antag	M1 agonist	D1 allo mod	mHtt clearance
COCCCNC(=O)CCCn1c(=O)c2ccccc2n(CC(=O)Nc2c(C)cc(C)cc2C)c1=O	-0.052	-0.51	-7*	.
CC(C)NC(=O)CSc1nc2ccccc2n1-c1ccccc1	0.95*	0.26	1.4	-45
COc1cc2nc(CN3CCN(c4ncc(C(F)(F)F)cc4Cl)CC3)[nH]c(=O)c2cc1OC	0.42	-0.17	-0.42	.
CCOC(=O)c1cccc(NC(=O)CSc2nnc(COc3ccccc3C)o2)c1	-0.043	-1	0.036	.
COC(=O)c1ccc(Cn2nc(C)c(Br)c2C)cc1	-0.63	-0.8	-2.7*	.
CC(C)CC1C(C#N)=C(N)Oc2n[nH]c(-c3ccccc3)c21 (configuration not stated)	.	.	.	-131
COc1ccccc1N1CCN(C(=O)CSc2ccc3c(C)cc(C)nc3n2)CC1	0.76	-0.93	-0.36	2
CCOC(=O)Cn1nc(-c2ccccc2)nc1-c1ccccc1	-0.0044	1.1	-3.5*	2
CCOc1ccc2nc(NC(=O)COC)sc2c1	-0.0038	-0.54	-1.3	.
O=C(NC1CC1)c1cc2c(s1)-c1ccccc1OC2	-0.5	-0.96	-5.8*	.
CCOc1ccc(NC(=O)C(C)SC(N)=O)cc1 (configuration not stated)	-0.5	-0.25	-2.6*	-63
CCN(CC)CCCNC(=O)c1cn(CCOC)c(=O)c2c1c1ccccc1n2C	0.18	-0.22	-0.015	-76
CC1(C)OC(=O)C(=CNC(CCC(N)=O)C(=O)O)C(=O)O1 (configuration not stated)	1.3*	-0.13	0.043	-17
C=CCn1c(C)cc(C(=O)COc2ncnc3sccc23)c1C	0.4	-0.15	-4.5*	60
CC(C)Sc1nc2c(cnn2-c2ccc(F)cc2)c(=O)[nH]1	0.5	-1.2	.	-20
O=C(NC1CC1)c1cccc(Nc2ccc(-c3ccc4c(c3)OCCO4)nn2)c1	-2.7	3.8*	0.29	.
O=C(Cn1c(=O)oc2ccccc21)c1ccccc1	0.46	0.0042	-2.6*	7
Cc1cc2cc(CCNC(=O)c3c(-c4ccccc4Cl)noc3C)c(=O)[nH]c2cc1C	0.38	2	-3.7*	.
CCN(CC)C(=O)CSc1nnc(-c2ccncc2)n1N	.	.	.	13
CC(C)C1Nc2ccc(S(N)(=O)=O)cc2C2C=CCC21 (configuration not stated)	-0.039	2.1*	0.071	-18
O=C(CN1CCN(C(c2ccccc2)c2ccccc2)CC1)NC(=O)NCc1ccco1	-0.51	-3.2*	0.33	.
CCOc1ccc(-c2nnn(CC(=O)NCc3ccc4c(c3)OCO4)n2)cc1	.	.	.	76*
CCOC(=O)C1CCN(c2ncnc3c2cnn3-c2ccccc2)CC1	-1.5	0.099	-0.23	17
Cc1cc2ccccc2c(=O)n1CC(=O)NCC(=O)N1CCN(c2cccc(Cl)c2)CC1	-0.31	0.0071	-0.46	24
CC1CCN(C(=O)C2CCN(C(=O)c3cc4sccc4n3Cc3ccc(F)cc3)CC2)CC1	-1.1	1.2	.	.
SMILES	M1 antag	M1 agonist	D1 allo mod	mHtt clearance
c1ccc2c(-c3nc(C4CCCCC4)no3)cc(-c3ccncc3)nc2c1	-0.44	-0.24	2	-4
CCCc1nc2oc3c(OC)ncnc3c2c2c1COC(C)(C)C2	.	.	.	8
Cc1cc2nc(-c3cccnc3SCC(=O)NCc3ccco3)[nH]c2cc1C	0.0068	-0.34	-3.9*	-21
Cc1nnc(SCC(=O)c2cc(C)n(-c3c(C)n(C)n(-c4ccccc4)c3=O)c2C)s1	-1.5	0.93	-0.49	.
CCOC(=O)c1cnn(-c2ncnc3c2oc2ccccc23)c1N	-0.2	-0.42	-3.7*	.
CC1(C)Cc2c(sc3nc(-c4cccs4)n(N)c(=O)c23)CO1	-1.8*	5*	-1.1	.
O=C1c2oc3ccc(Cl)cc3c(=O)c2C(c2ccccn2)N1CCCN1CCOCC1 (configuration not stated)	-0.29	0.59	0.68	.
Cc1c(NC(=O)C(C)N2CC(C)OC(C)C2)c(=O)n(-c2ccccc2)n1C (configuration not stated)	1.8*	-0.082	-0.39	10
CCOc1cc(C(=O)CSc2nnc(CNc3ccc(Cl)cc3)o2)ccc1NC(=O)CC	0.16	0.018	-1.6	62
